Screens deposited in PubChem BioAssay by National Center for Advancing Translational Sciences (NCATS).
KB-3-1 tox: qHTS assay for MDR1-selective chemotherapeutics: Primary screen using the parental adenocarcinoma cell KB-3-1. AID 1347075, 2019. KB-3-1 viability, CellTiter-Glo ATP luminescence, 72 h. 400,000 tested, 1.4% active. Potency, µM (top dose mostly 46.1 µM), hits mostly cytotoxic; note: nearly all actives have a fitted effect of over 60% in size
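KB-3-1 parental drug-naive adenocarcinoma cells in DMEM/10% FBS, incubated 72 h at 37 C with pin-transferred compounds across a concentration series. Viability by CellTiter-Glo luminescence; concentration-response curves fitted after normalization.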
ELG1 DNA repair: qHTS screen for small molecules that inhibit ELG1-dependent DNA repair in human embryonic kidney (HEK293T) cells expressing luciferase-tagged ELG1. HEK293T ELG1-luciferase reporter, luminescence, 16 h; DNA damage induced by 5-fluorouridine. Potency, µM (top dose mostly 46.1 µM), hits mostly inhibitors. 330,000 tested, 2.3% active. AID 504467, 2011; note: nearly all actives have a fitted effect of over 55% in size
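Cells (2,000 per well) received 5-fluorouridine plus test compound or DMSO and were incubated 16 hr at 37 °C, 5% CO2. Luciferase activity was read by luminescence 30 min after ONE-Glo addition; signal suppression marked inhibition of damage-induced ELG1 function.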
MCF10A rerep: A quantitative high throughput screen for small molecules that induce DNA re-replication in MCF 10a normal breast cells; 350,000 tested, 2.9% active; MCF 10A DNA re-replication, Hoechst nuclear intensity, 48 h; Potency, µM (top dose mostly 46.1 µM), usual class: activators; note: nearly all actives have a fitted effect of over 50% in size
KB-V1 MDR tox: qHTS assay for MDR1-selective chemotherapeutics: Primary screen using the drug-selected MDR subline cells KB-V1 | Potency, µM (titrated, usually from 46.1 µM), usual class: cytotoxic | AID 1347076, 2019 | KB-V1 MDR cells viability, CellTiter-Glo, 72 h | 400,000 tested, 3.4% active; note: nearly all actives have a fitted effect of over 60% in size
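Cytotoxicity toward P-gp-expressing KB-V1 cells was determined as loss of CellTiter-Glo luminescence after 72 h at 37 degrees C. Compounds were tested in quantitative HTS format across a concentration range, with curves fitted to normalized data.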
SW480 rereplic: A quantitative high throughput screen for small molecules that induce DNA re-replication in SW480 colon adenocarcinoma cells | Potency, µM (titrated, usually from 46.1 µM), hits mostly activators | SW480 DNA re-replication, Hoechst DNA content imaging, 48 h | AID 624297, 2012 | 340,000 tested, 1.8% active; note: nearly all actives have a fitted effect of over 55% in size
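SW480 cells exposed to compounds for 48 hr at 37 C, 5% CO2, then Hoechst-stained 40 min. Nuclear DNA content imaged by fluorescence scanning (405 nm excitation, 500-530 nm emission); re-replication scored as increased high-intensity nuclei.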
Hits are given with their value; . = inactive; ? = inconclusive; / = not tested or not shown; [ ] = another dose, or the depositor's remark. This is a sample that favours compounds with a hit; in the whole collection about 8.1% have one here. Calls come from the whole dose curve; as a rule, active = well fitted curve in the direction sought with a large enough effect; inconclusive = small, poorly fitted or top-dose-only effect, or another doubt; inactive = no such curve, though single readings can be large; an effect the other way counts as inactive or inconclusive.

SMILES | KB-3-1 tox | ELG1 DNA repair | MCF10A rerep | KB-V1 MDR tox | SW480 rereplic
O=C(C[n+]1ccncc1)c1cccc([N+](=O)[O-])c1 | . | / | / | . | /
Cc1cccn2c(=O)c3cc(C(=O)NCCN4CCOCC4)c(=N)n(CCN4CCOCC4)c3nc12 | . | . | 12µM | ? | 26µM
CCOC(=O)c1c(C)nc2sc3c(=O)n(-c4ccc(OC)cc4)nnc3c2c1-c1ccc(OC)cc1 | . | ? | . | . | .
Cn1c2c(c3ccccc31)CCN(CCCCN1CCN(c3ccccc3)CC1)C2=O | . | / | ? | 5.8µM | ?
CCOC(=O)c1cc(S(=O)(=O)Nc2cc(OC)ccc2OC)[nH]n1 | . | / | / | . | /
O=C(CNC(=O)c1cccc(Br)c1)N/N=C/c1cc(Br)cc(Br)c1O | . | . | . | . | .
Brc1ccc2c(c1)-c1ccccc1C1=NCCN12 | ? | / | / | 10.3µM | /
N#Cc1ccc(-c2csc(NC(=O)/C=C/c3cccs3)n2)cc1 | . | ? | ? | . | .
Cc1ccc(N(C)S(=O)(=O)c2cccc(C(=O)OCC(=O)N3CCCC(C)C3)c2)cc1 (stereo not given) | . | ? | . | 21µM | .
Cc1cnc(/C=C/c2ccc(N(C)C)cc2)cn1 | . | / | / | . | /
COc1ccc(Oc2nnc(-c3ccc(C)cc3)c3ccccc23)cc1 | . | . | ? | . | .
Cn1cc(C(=O)N/N=C/c2ccc3c(c2)OCO3)c2ccccc21 | 8.2µM | . | ? | ? | ?
COc1ccc(Cc2c(C3CCCCC3)nc3c(Cl)cc(C(F)(F)F)cn23)c(C)c1 | . | / | / | . | /
CCOC(=O)C1=C(C)N(Cc2ccccc2)C(=O)NC1c1ccccc1OS(=O)(=O)c1ccccc1[N+](=O)[O-] (stereo not given) | ? | / | . | 7.3µM | ?
CN(C)c1nc(NCc2ccccc2)nc(SCC(=O)Nc2ccccc2)n1 | . | ? | ? | ? | .
O=C(O)c1cc(-c2ccco2)nc2ccccc12 | . | . | . | ? | .
CC1(C(=O)NC2CCCCC2)CCC(=O)N1Cc1ccc2c(c1)OCO2 (stereo not given) | . | . | . | . | .
COC(=O)c1ccc2c(c1)C(=O)/C(=C/c1ccc(C)cc1)O2 | . | ? | . | . | .
O=C(N/N=C/c1c[nH]c2ccccc12)c1ccccc1 | . | ? | . | . | .
CC(=O)c1cccc(NC(=O)C2CCCN(S(=O)(=O)c3cccc4cccnc34)C2)c1 (stereo not given) | . | 16µM | . | ? | .
COc1ccccc1C1(CCNS(=O)(=O)c2ccc(C)cc2)CCOC(C(C)C)C1 (stereo not given) | ? | ? | ? | 3.7µM | ?
COc1ccccc1CNC(=O)c1ccc(CSc2nc3ccncc3n2Cc2cccc(F)c2)cc1 | . | / | / | . | /
O=C(NCc1cccnc1)c1cc(C2CCCCN2S(=O)(=O)c2cccs2)on1 (stereo not given) | . | / | / | . | /
CCOC(=O)c1cccc(NC(=O)CSc2nc3ccccc3c(=O)n2CC)c1 | . | . | . | 2.31µM | .
COc1ccc(OC)c(CCNC(=O)c2ccc3c(c2)N(Cc2ccc(F)cc2)CCS3)c1 | ? | ? | 13µM | ? | .
SMILES | KB-3-1 tox | ELG1 DNA repair | MCF10A rerep | KB-V1 MDR tox | SW480 rereplic
O=C(COc1ccc(/C=N/NC(=O)c2cc3ccccc3o2)cc1Br)Nc1ccccc1 | 13µM | ? | ? | ? | ?
O=C(NC1CCCCCCC1)c1cnccn1 | . | ? | . | . | .
CC1(O)CC(c2ccc(Cl)cc2)=NN1C(=O)c1ccc(Cl)cc1 (stereo not given) | . | . | 12µM | ? | ?
Fc1ccc(N=C2NN=C(c3cc(F)ccc3F)CS2)cc1 | ? | ? | ? | . | ?
COc1ccc(-n2c(=O)c3c(C)c(C)sc3n(CC(=O)NCc3ccc(C)cc3)c2=O)c(OC)c1 | . | / | / | . | /
COc1ccc(Nc2ccnc3ccccc23)cc1 | . | 16µM | . | ? | .
COc1ccccc1/C=N/n1c(N)c(C(=O)NC2CCCCC2)c2nc3ccccc3nc21 | . | . | 10µM | . | 4.1µM
COc1ccccc1C(=O)N1c2ccccc2Sc2ccccc21 | 21µM | . | 23µM | ? | ?
O=C(Nc1ccc(OC(F)(F)F)cc1)Nc1cccc([N+](=O)[O-])c1 | 12µM | ? | 12µM | 16µM | ?
O=c1[nH]c(SCc2nc3ccccc3n2Cc2ccccc2)nc2ccccc12 | . | ? | . | ? | .
Cc1cnc2nc(-c3ccccc3)ccc2c1 | . | / | / | . | /
O=C(Nc1cccc(C(F)(F)F)c1)c1csc([C@@H]2O[C@H](CO)[C@@H](O)[C@H]2O)n1 | . | / | / | . | /
CCCN1C(=O)c2cc(C(=O)Nc3cccc(C(C)=O)c3)ccc2C1Nc1cccc(C(C)=O)c1 (stereo not given) | . | 16µM | . | ? | .
CCOc1cc(/C=N/NC(=O)c2ccncc2)cc(Cl)c1OS(C)(=O)=O | . | 15µM | . | . | .
O=C(NCc1ccccc1)c1cc2nc(C3CC3)cc(C(F)(F)F)n2n1 | . | . | . | 23µM | .
COc1cccc(NC(=O)N(C)C[C@H]2Oc3cc(Br)ccc3S(=O)(=O)N([C@H](C)CO)C[C@H]2C)c1 | . | / | / | . | /
Cc1noc(/C=C/N(C)C)c1S(=O)(=O)N1CCCC(C(=O)Nc2ccccc2F)C1 (stereo not given) | . | . | 23µM | . | ?
CN(C)c1ccc(S(=O)(=O)NCC(=O)NCCC2=CCCCC2)cc1[N+](=O)[O-] | . | . | . | 18µM | .
COC(=O)C(Cc1ccccc1)NC(=O)CNC(=O)c1sc2ccccc2c1Cl (stereo not given) | . | ? | . | . | .
COc1ccccc1-c1nnc2sc(COc3ccc(Cl)cc3Cl)nn12 | ? | . | ? | 18µM | .
COc1ccc2sc(N(CCCN(C)C)C(=O)c3ccc(S(=O)(=O)N4CCCc5ccccc54)cc3)nc2c1 | . | ? | ? | 20.6µM | ?
CS(=O)(=O)N1CCC(C(=O)N2CCc3ccccc3C2)CC1 | . | . | . | . | .
COc1ccc(C(=O)Nc2ccc(NC(=O)c3ccco3)cc2)cc1 | . | ? | . | . | 9.2µM
CCOC(=O)c1c2c(n(-c3ccc(OC)cc3)c1C)C(=O)C(=O)c1ccccc1-2 | ? | / | 3.3µM | ? | 5.8µM
Cc1ccccc1CSc1nc2n(n1)C(c1cccs1)C1=C(CCCC1=O)N2 (stereo not given) | . | . | 26µM | ? | ?
CCCn1c(SCC(=O)Nc2cccc(S(=O)(=O)N(C)C)c2)nc2ccccc2c1=O | . | 23.1µM | . | . | .
CCn1c(SCC(=O)N2CCOCC2)nnc1C(C)NC(=O)c1ccccc1 (stereo not given) | . | . | . | ? | .
CN(C(=O)c1cccc(NC(=O)Cc2ccc(NC(=O)C3CCCN(C(=O)CCc4ccccc4)C3)cc2)c1)C1CCCC1 (stereo not given) | 6.51µM | / | ? | . | .
